Assay results: PubChem BioAssay AID449762 (Southern Research Specialized Biocontainment Screening …, 2010)
The campaign covered roughly 330,000 compounds. About 1,900 (0.58%) were called active. Not shown: some 4% with an inconclusive outcome. Only a sample is shown. Entries with a potency or affinity are not part of this list. Values without a mark were called inactive. No stated cut-off is given here; in the data, inconclusive means inhibition above about 70% without an active follow-up result; inactive means below that.

assay: M. tuberculosis growth inhibition, HTS (AID 449762);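 further: bacterial growth assessed after seven days of incubation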; conditions: M. tuberculosis H37Rv growth inhibition, 7H9 media; at 25 µM; hits give high values

Compound	inhibition [%]
FC(F)(F)c1cc(N2CCNCC2)c2ccccc2n1	4.5
COc1ccc2cc(S(=O)(=O)NCc3cccnc3)ccc2c1	-6.19
Oc1ccccc1-c1nnc(COc2ccc(Cl)cc2Cl)o1	2.32
c1ccc(OCc2nnc(-c3ccccc3)o2)cc1	3.84
Cc1ccccc1C(=O)Nc1cccc(-c2cn3ccccc3n2)c1	35.7
O=C(O)CCC(=O)Nc1nnc(C(F)(F)F)s1	5.81
Cc1nnc(NC(=O)CCC(=O)NC2CCCCCCC2)s1	2.33
CC(=O)c1cccc(S(=O)(=O)NCCC(=O)NC2CCCCCC2)c1	2.95
CCN(CC)S(=O)(=O)c1ccc(NC(=O)c2ccc(Sc3nncn3C)c([N+](=O)[O-])c2)cc1	3.9
COCCn1c(O)c(/C=N/NC(=O)CSC(=S)N2CCCC2)c(=O)[nH]c1=S	-6.24
CCOc1ccccc1NC(=O)C1CCCN(c2c(CC)c(C)nc3ncnn23)C1 (configuration not stated)	3.2
CCN(c1cccc(C)c1)S(=O)(=O)c1nnc(NC(=O)c2ccco2)s1	-5.15
CC(C)Cn1c2c(c(O)c(C(=O)Nc3nccs3)c1=O)CCCC2	8.72
Cc1csc(NC(=O)c2c(O)c3c(n(CC(C)C)c2=O)CCCC3)n1	65.9
CC(=C1C(=O)c2ccccc2C1=O)N1CCN(c2ccc(F)cc2)CC1	-0.18
CCC(Sc1ccccc1C(=O)O)C(=O)O (configuration not stated)	5.4
O=C(O)c1ccccc1SSc1ccccc1C(=O)O	-0.04
COc1ccc(CN2CCN(Cc3cccc(Oc4ccccc4)c3)CC2)c(OC)c1OC	22.7
Cn1c(C(=O)N2CCCC(C(=O)NCCCSC3CCCCC3)C2)cc2sccc21 (configuration not stated)	67.2
Cc1cc(C)n2nc(N)c(N=Nc3ccc4c(c3)OCO4)c2n1	1.48
Cc1cc(C)n2nc(N)c(N=Nc3ccc(Cl)cc3)c2n1	5.04
CC(C)CNC(=S)N(CCN(C)C)Cc1cc2cc3c(cc2[nH]c1=O)OCCO3	-7.36
COc1ccc(OC)c(NC(=O)CSc2nncc(=O)n2N)c1	-3.14
CC(=O)N1CC(C)Sc2ccc(S(=O)(=O)NC3CCCCC3)cc21 (configuration not stated)	0.78

Compound	inhibition [%]
NC(=O)NCC(=O)N1CCC(C(O)(c2ccccc2)c2ccccc2)CC1	-4.38
COc1ccc(Cc2nnc(SCC(=O)N3CCc4ccccc4C3)o2)cc1	-4.27
COc1ccc(-c2nnc(SCC(=O)N3CCCC3)o2)cc1	-2.88
Cc1cccc(C)c1OCCOC(=O)c1cccc(S(=O)(=O)N2CCOCC2)c1	-2.97
COc1cccc(C(=O)OCC(=O)N2CCc3ccccc3C2)c1OC	-0.41
Cc1cccc(C(=O)OCC(=O)N2CCCCCC2)c1O	20.7
COc1ccccc1N1CCN(S(=O)(=O)c2ccc(Br)s2)CC1	-5.24
Cc1c(Cl)cccc1NC(=O)Nc1cc(C(C)(C)C)nn1C	2.96
Cn1nc(C(C)(C)C)cc1NC(=O)Nc1ccc(Cl)cc1	6.33
COc1ccc(OCC(O)CNC(C)c2ccccc2)cc1 (configuration not stated)	-6.83
CC(C)c1ccc(OCC(O)CNC(C)c2ccccc2)cc1 (configuration not stated)	15.1
C[C@H](NC(=O)C1CC(=O)N(c2ccc3c(c2)OCCO3)C1)C(=O)NCc1ccco1 (some centres not stated)	0.57
COc1ccc(-n2nc3c(N4CCC(C(=O)NCc5ccccc5C)CC4)nnc(C)c3c2C)cc1	8.33
Cc1ccc(-n2nc3c(N4CCC(C(=O)NCCc5ccccc5C)CC4)nnc(C)c3c2C)cc1	5.89
COC(CNC(=O)CNC(=S)N(CCCN1CCOCC1)Cc1cccs1)OC	12.5
Cc1nc(Nc2ccc(Br)cc2Br)c([N+](=O)[O-])c(=O)[nH]1	0.85
Cc1sc2ncnc(Sc3nc4ccccc4s3)c2c1C	-4.93
CCc1cc2c(Sc3nc4ccccc4s3)ncnc2s1	11.1
Cc1nc(-c2ccc(S(=O)(=O)Oc3ccccc3Cl)s2)cs1	4.35
O=C(COc1ccc(S(=O)(=O)N2CCOCC2)cc1)N1CCCCCC1	-3.92
COc1ccccc1-c1cc(C(=O)N2CCN(c3ccccc3)CC2)no1	-4.77
COc1ccc(NS(=O)(=O)c2ccc(C)c(C(=O)NNC(=O)c3ccccc3O)c2)cc1	5.14
CC(C)(C)c1ccc(C(=O)N2CCN(Cc3ccccc3)CC2)cc1	4.6
